“And” between values parts separate entries of the source, which are not always exact repeats. Identical values can stand only once. In all, about 5,500 compounds went through this assay and about 2,000 (36%) were called active. Inconclusive results (about 18%) are left out. Cut-off read from the data, not from the text of the source: active = normalized growth mostly below about 0.91 (no sharp cut-off); inconclusive = no clear call, values can overlap the other calls; inactive = mostly above about 0.92. This is one part of the list.
Test: chemical genetic growth profiling, strain panel (AID 1159580);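 note: tested at 20 µM; growth read once vehicle control cultures reached saturation at 30 °C; 1 = growth at the plate median or of vehicle wells; lower values mean less growth of the strain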
Settings: S. cerevisiae deletion strains, growth OD

Measured: normalized growth

CC(=O)OCC(=O)[C@@]1(O)CCC2C3CCC4=CC(=O)C=CC4(C)C3[C@@H](O)C[C@@]21C (stereo partly drawn)
inactive: locus YAL021C, strain ccr4, hits give low values 1 | locus YAL026C, strain drs2, hits give low values 1 | locus YAL030W, strain snc1, hits give low values 0.997 | locus YBL061C, strain skt5, hits give low values 0.996 | locus YBR009C, strain hhf1, hits give low values 1.01 | locus YBR021W, strain FUR4, hits give low values 1.02 | locus YBR023C, strain chs3, hits give low values 0.994 | locus YBR171W, strain sec66, hits give low values 0.973 | locus YBR229C, strain ROT2, hits give low values 1.01 | locus YBR231C, strain swc5, hits give low values 0.978 | locus YBR279W, strain paf1, hits give low values 0.993 | locus YCL011C, strain gbp2, hits give low values 0.996 | locus YCL016C, strain dcc1, hits give low values 1.01 | locus YCL029C, strain bik1, hits give low values 1.02 | locus YCL061C, strain MRC1, hits give low values 0.997 | locus YCL069W, strain vba3, hits give low values 1 | locus YCR088W, strain abp1, hits give low values 0.998 | locus YDL005C, strain med2, hits give low values 0.992 | locus YDL035C, strain GPR1, hits give low values 1.02 | locus YDL040C, strain nat1, hits give low values 1 | locus YDL074C, strain BRE1, hits give low values 1.02 | locus YDL101C, strain DUN1, hits give low values 1 | locus YDL134C, strain PPH21, hits give low values 1.01 | locus YDL185W, strain tfp1, hits give low values 1.02 | locus YDL192W, strain arf1, hits give low values 1.02 | locus YDR001C, strain nth1, hits give low values 1 | locus YDR069C, strain doa4, hits give low values 0.99 | locus YDR101C, strain arx1, hits give low values 1.02 | locus YDR137W, strain rgp1, hits give low values 0.978 | locus YDR150W, strain NUM1, hits give low values 1 | locus YDR159W, strain sac3, hits give low values 1 | locus YDR162C, strain NBP2, hits give low values 1.01 | locus YDR195W, strain ref2 0.984 | locus YDR297W, strain sur2, hits give low values 0.992 | locus YDR318W, strain mcm21, hits give low values 1.03 | locus YDR334W, strain swr1, hits give low values 1 | locus YDR335W, strain msn5, hits give low values 1 | locus YDR388W, hits give low values 1.02 | locus YDR392W, strain spt3, hits give low values 1.02 | locus YDR502C, strain sam2, hits give low values 1.01 | locus YEL003W, strain gim4, hits give low values 0.998 | locus YEL037C, strain rad23, hits give low values 1 | locus YEL061C, strain CIN8 (second series), hits give low values 0.98 | locus YEL061C, strain CIN8, hits give low values 1 | locus YER015W, strain faa2, hits give low values 0.996 | locus YER016W, strain bim1, hits give low values 1.01 | locus YER110C, hits give low values 1.01 | locus YER111C, strain swi4, hits give low values 0.996 | locus YER155C, strain BEM2 (second series), hits give low values 0.978 | locus YER155C, strain BEM2, hits give low values 1 | locus YER167W, strain BCK2, hits give low values 1.01 | locus YFR010W, strain ubp6, hits give low values 0.993 | locus YGL078C, strain dbp3, hits give low values 1.01 | locus YGL086W, strain mad1, hits give low values 1 | locus YGL167C, strain pmr1, hits give low values 0.999 | locus YGL173C, strain kem1, hits give low values 0.992 | locus YGL227W, strain vid30, hits give low values 1 | locus YGL240W, strain doc1, hits give low values 0.972 | locus YGL248W, strain PDE1, hits give low values 1.01 | locus YGL253W, strain hxk2, hits give low values 1.01 | locus YGR135W, strain pre9, hits give low values 1.02 | locus YGR252W, strain gcn5, hits give low values 1.05 | locus YHR013C, strain ard1, hits give low values 0.978 | locus YHR027C, strain rpn1, hits give low values 1 | locus YHR030C, strain SLT2, hits give low values 1 and 0.977 | locus YHR079C, strain IRE1 (second series), hits give low values 1.02 | locus YHR079C, strain IRE1, hits give low values 0.964 | locus YHR094C, strain hxt1, hits give low values 1.01 | locus YHR129C, strain ARP1, hits give low values 1 | locus YHR142W, strain chs7, hits give low values 0.989 | locus YHR200W, strain rpn10, hits give low values 1.01 | locus YIL066C, strain RNR3, hits give low values 1.01 | locus YIL073C, strain SPO22, hits give low values 1.03 | locus YIL125W, strain kgd1, hits give low values 1.01 | locus YIR030C, strain dcg1, hits give low values 1.02 | locus YJL092W, strain hpr5, hits give low values 0.995 | locus YJL095W, strain BCK1 (second series), hits give low values 0.995 | locus YJL095W, strain BCK1, hits give low values 1.03 and 0.993 | locus YJL115W, strain asf1, hits give low values 0.994 | locus YJL129C, strain trk1, hits give low values 0.97 | locus YJL134W, strain LCB3, hits give low values 1.01 | locus YJL154C, strain vps35, hits give low values 0.996 | locus YJL164C, strain tpk1, hits give low values 1.01 | locus YJL166W, strain qcr8, hits give low values 0.951 | locus YJL168C, strain set2, hits give low values 1.02 | locus YJL187C, strain SWE1 (second series), hits give low values 1.01 | locus YJR043C, strain POL32, hits give low values 1.01 | locus YJR066W, strain TOR1, hits give low values 0.935
